According to paper PMC4336329 (PLoS ONE, 2015):
Among all 310,000 compounds or so, about 14,000 (4.5%) showed an effect of 50% or more. Effects have a minus sign here. For the sample, strong results were picked, then their nearest neighbours and some compounds at random.

biological target: human ether-à-go-go-related gene (hERG) potassium channel (human, UniProt Q12809); test: primary screen, population patch clamp on CHO cells stably expressing hERG; higher = less effect of the substance
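Also: peak tail current of the secondary pulse compared with the same well before compound.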

Sequence of human ether-à-go-go-related gene (hERG) potassium channel (Q12809 whole entry, looked up): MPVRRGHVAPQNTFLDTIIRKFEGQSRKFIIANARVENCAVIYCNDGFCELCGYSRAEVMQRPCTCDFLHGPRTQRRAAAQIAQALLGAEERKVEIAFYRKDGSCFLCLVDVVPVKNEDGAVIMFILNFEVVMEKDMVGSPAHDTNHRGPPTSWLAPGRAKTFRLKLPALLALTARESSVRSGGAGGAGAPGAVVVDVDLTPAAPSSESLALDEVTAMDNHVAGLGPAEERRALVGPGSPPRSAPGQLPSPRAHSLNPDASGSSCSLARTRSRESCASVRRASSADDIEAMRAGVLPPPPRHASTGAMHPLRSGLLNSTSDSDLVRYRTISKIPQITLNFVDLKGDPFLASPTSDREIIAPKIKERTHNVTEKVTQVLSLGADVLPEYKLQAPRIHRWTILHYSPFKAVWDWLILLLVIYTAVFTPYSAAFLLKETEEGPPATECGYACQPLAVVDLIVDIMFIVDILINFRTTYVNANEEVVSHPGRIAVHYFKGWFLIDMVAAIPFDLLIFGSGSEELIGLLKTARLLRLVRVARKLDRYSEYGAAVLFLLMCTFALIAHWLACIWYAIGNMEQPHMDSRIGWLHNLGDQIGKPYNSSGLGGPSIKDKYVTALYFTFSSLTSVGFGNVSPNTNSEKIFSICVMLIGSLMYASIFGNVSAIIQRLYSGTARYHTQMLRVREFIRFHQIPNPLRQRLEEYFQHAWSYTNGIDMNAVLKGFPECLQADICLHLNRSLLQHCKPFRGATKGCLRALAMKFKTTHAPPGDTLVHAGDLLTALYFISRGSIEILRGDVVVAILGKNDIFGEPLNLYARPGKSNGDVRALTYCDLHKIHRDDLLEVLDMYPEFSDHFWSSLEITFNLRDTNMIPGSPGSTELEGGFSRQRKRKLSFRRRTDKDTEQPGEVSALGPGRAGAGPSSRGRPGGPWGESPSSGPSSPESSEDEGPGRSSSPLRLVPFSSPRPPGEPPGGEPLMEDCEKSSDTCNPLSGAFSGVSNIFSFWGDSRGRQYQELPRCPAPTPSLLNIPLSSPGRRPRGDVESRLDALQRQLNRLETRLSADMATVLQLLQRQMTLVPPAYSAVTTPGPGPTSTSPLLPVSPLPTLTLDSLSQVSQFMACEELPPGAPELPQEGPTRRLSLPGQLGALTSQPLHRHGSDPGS

Going from O=C(c1cccnc1)c1ncc(C(F)(F)F)cc1Cl to Cn1nccc1NC(=O)Nc1cccc(Cl)c1Cl, the “hERG current change (%, negative = inhibition) at 10uM” value rises from -3.33% to 16.5%.

First: O=C(CSc1ccccc1)Nc1nnc(C2CC2)s1
Second: COC(=O)CSc1nc(C2CC2)nc2ccccc12
The “hERG current change (%, negative = inhibition) at 10uM” value of the first is higher: 16.9% for the first, -11.5% for the second.

Compared with Cc1c(C(=O)N(Cc2ccccc2)Cc2cccs2)cnn1-c1ccc(Cl)cc1, COC(=O)c1ccc(CN(c2ccccn2)S(=O)(=O)c2ccccc2)cc1 is higher in “hERG current change (%, negative = inhibition) at 10uM” value: -3.32% for the first, 14.1% for the second.

First: O=C(/C=C/c1ccccc1)N/C(=C/c1ccccc1)C(=O)NCCCO
Second: CC(=O)N1CCN(c2ccccc2NC(=O)c2cc3ccccc3o2)CC1
The “hERG current change (%, negative = inhibition) at 10uM” value of the first is higher: -7.96% for the first, -49.8% for the second.

First: CCC(C)c1ccc(S(=O)(=O)N2CCN(c3ccccn3)CC2)cc1 (stereo not drawn)
Second: CC(=O)N1CCc2cc(Br)cc(S(=O)(=O)NCc3ccccn3)c21
The “hERG current change (%, negative = inhibition) at 10uM” value of the first is higher: 24.6% for the first, 7.02% for the second.

First: Cc1ccc(-c2c[n+](CC(=O)N3c4ccccc4Sc4ccccc43)c3n2CCC3)cc1.[Cl-]
Second: Cc1ccc(-c2c[n+](CC(=O)c3cccs3)c3n2CCC3)cc1.[Br-]
The “hERG current change (%, negative = inhibition) at 10uM” value of the first is lower: -49.1% for the first, 5.08% for the second.

Compared with Clc1cccc(C[n+]2cc(-c3ccccc3)n3c2CCC3)c1.[Br-], Cc1ccc(-c2c[n+](Cc3cccc(Cl)c3)c3n2CCC3)cc1.[Br-] is lower in “hERG current change (%, negative = inhibition) at 10uM” value: -25.7% for the first, -57.7% for the second.

Compared with Clc1ccc(-c2c[n+](Cc3ccc(Br)cc3)c3n2CCCCC3)cc1.[Br-], Cc1ccc(-c2c[n+](Cc3ccc(Cl)cc3)c3n2CCC3)cc1.[Cl-] is higher in “hERG current change (%, negative = inhibition) at 10uM” value: -66.4% for the first, -41.6% for the second.

First: Cc1ccc(C[n+]2cc(-c3ccc(Cl)cc3)n3c2CCC3)cc1.[Cl-]
Second: Clc1ccc(C[n+]2cc(-c3ccc(Cl)cc3)n3c2CCC3)cc1.[Cl-]
The “hERG current change (%, negative = inhibition) at 10uM” value of the first is higher: -51.3% for the first, -61.9% for the second.

Going from N#CC[n+]1cc(-c2ccc(Cl)cc2)n2c1CCC2.[Cl-] to Cc1ccc(-c2c[n+](Cc3ccc(Cl)c(Cl)c3)c3n2CCC3)cc1.[Cl-], the “hERG current change (%, negative = inhibition) at 10uM” value falls from 5.21% to -68.9%.

Compared with CCOc1ccc(CC2NCCc3cc(OCC)c(OCC)cc32)cc1OCC (stereo not drawn), CCN(CC)CCCn1c(=S)[nH]c2cc(OC)c(OC)cc2c1=O is higher in “hERG current change (%, negative = inhibition) at 10uM” value: -13.3% for the first, -2.6% for the second.

First: CCN1C(=O)/C(=C\c2ccco2)C(C(=O)OC)=C1C
Second: O=C(C1CC1)N1CCc2cc(Br)cc(S(=O)(=O)NCc3ccco3)c21
The “hERG current change (%, negative = inhibition) at 10uM” value of the first is higher: 10.4% for the first, -41% for the second.

Compared with Cc1cc(C)cc(N(C(C)C(=O)N2CCCCC2)S(C)(=O)=O)c1 (stereo not drawn), CCCCN(C)S(=O)(=O)c1cc(Br)cc2c1N(C(=O)C1CC1)CC2 is lower in “hERG current change (%, negative = inhibition) at 10uM” value: 4.06% for the first, -51.6% for the second.

Compared with Cc1ccc(S(=O)(=O)NCC(=O)N(CC(=O)NCC2CCCO2)Cc2ccc(Cl)cc2)cc1 (stereo not drawn), CC(=O)N1CCc2cc(Br)cc(S(=O)(=O)NCc3ccc(Cl)cc3)c21 is lower in “hERG current change (%, negative = inhibition) at 10uM” value: -11% for the first, -58.6% for the second.

First: Cc1c(Cl)cccc1NC(=S)NC1CCCC1
Second: CN(C)CCn1c(=S)[nH]c2ccc(Cl)cc2c1=O
The “hERG current change (%, negative = inhibition) at 10uM” value of the first is higher: -5.1% for the first, -21.7% for the second.

Compared with Cc1ccc(-c2csc(NC(=O)c3ccno3)n2)cc1, O=C(Nc1nc(-c2ccc3c(c2)OCO3)cs1)C1COc2ccccc2O1 (stereo not drawn) is higher in “hERG current change (%, negative = inhibition) at 10uM” value: 2.72% for the first, 13.1% for the second.

Going from CN1CCN(C(=O)CSc2nc(-c3cccs3)ccc2C#N)CC1 to O=C(O)c1cc(-c2cccs2)nc2ccc(Br)cc12, the “hERG current change (%, negative = inhibition) at 10uM” value rises from -4.44% to 21%.

Compared with O=[N+]([O-])c1ccc(C[n+]2cc(-c3ccc(Cl)c(Cl)c3)n3c2CCCCC3)cc1.[Br-], Clc1ccc(C[n+]2cc(-c3ccccc3)n3c2CCC3)cc1Cl.[Cl-] is lower in “hERG current change (%, negative = inhibition) at 10uM” value: -15.7% for the first, -45.1% for the second.

First: O=C1CC(c2ccccc2)CC(O)=C1C=NCCCN1CCOCC1 (stereo not drawn)
Second: CC(=O)N1CCc2cc(Br)cc(S(=O)(=O)NCCCN(C)Cc3ccccc3)c21
The “hERG current change (%, negative = inhibition) at 10uM” value of the first is higher: -9.92% for the first, -38.3% for the second.

Compared with COc1ccc(CNS(=O)(=O)c2cc(Br)cc3c2N(C(C)=O)C(C)C3)cc1 (stereo not drawn), CC(=O)N1c2c(cc(Br)cc2S(=O)(=O)NCc2ccc(C)cc2)CC1C (stereo not drawn) is lower in “hERG current change (%, negative = inhibition) at 10uM” value: -40.9% for the first, -59.5% for the second.

Compared with CC(=O)N1c2c(cc(Br)cc2S(=O)(=O)NCc2ccccc2)CC1C (stereo not drawn), O=C(C1CC1)N1CCc2cc(Br)cc(S(=O)(=O)NCc3ccc4c(c3)OCO4)c21 is lower in “hERG current change (%, negative = inhibition) at 10uM” value: -35.5% for the first, -64.8% for the second.

First: O=C(O)CCS(=O)(=O)c1cc(Br)cc2c1N(C(=O)C1CC1)CC2
Second: CCN(c1ccc2c(c1)OCO2)S(=O)(=O)c1cc(Br)cc2c1N(C(=O)C1CC1)CC2
The “hERG current change (%, negative = inhibition) at 10uM” value of the first is higher: 9.39% for the first, 8.05% for the second.

Going from CCCN(CCC)S(=O)(=O)c1cc(Br)cc2c1N(C(=O)CC)CC2 to CCN(CC)CCn1c(=S)[nH]c2ccc(Br)cc2c1=O, the “hERG current change (%, negative = inhibition) at 10uM” value falls from -2.75% to -66.7%.

First: COc1cc(CNn2cnnc2)ccc1OCC(=O)NC(C)(C)C
Second: CCOc1ccc(Nc2ncnc3c2cnn3C)cc1
The “hERG current change (%, negative = inhibition) at 10uM” value of the first is higher: 1.29% for the first, -16.6% for the second.

Compared with CCn1c(SCC(=O)N=Nc2c(O)[nH]c3ccccc23)nc2ccccc21, CCN(CC)CCn1c(=S)[nH]c2ccccc2c1=O is lower in “hERG current change (%, negative = inhibition) at 10uM” value: -11.9% for the first, -25.6% for the second.

Going from CC1=CC(=O)CC(C)(C)C1(O)/C=C/C(C)=C/C(=O)O (stereo not drawn) to CCN(CC)CCn1c(=S)[nH]c2ncccc2c1=O, the “hERG current change (%, negative = inhibition) at 10uM” value falls from 5.43% to -20.5%.

Going from COc1cccc(C(c2c(C)[nH]n(-c3ccccc3)c2=O)c2c(C)[nH]n(-c3ccccc3)c2=O)c1O to CCN(CC)CCn1c(=S)[nH]c2ccc(Cl)cc2c1=O, the “hERG current change (%, negative = inhibition) at 10uM” value falls from -4.28% to -60.8%.

Compared with CCN(CC)CCCn1c(=S)[nH]c2ncccc2c1=O, CCN(CC)CCCn1c(=S)[nH]c2ccc(Cl)cc2c1=O is lower in “hERG current change (%, negative = inhibition) at 10uM” value: -15.9% for the first, -63.7% for the second.

CCN(CC)CCn1c(=S)[nH]c2cc3c(cc2c1=O)OCO3 was tested, and the “hERG current change (%, negative = inhibition) at 10uM” value was -24.2%.
